PubChem BioAssay AID1159580 (chemical genetic matrix, 2015)
Screen size: about 5,500 compounds; about 2,000 (36%) were called active. Not shown: some 18% with an inconclusive outcome. Cut-off read from the data, not from the text of the source: active = normalized growth mostly below about 0.91 (no sharp cut-off); inconclusive = no clear call, values can overlap the other calls; inactive = mostly above about 0.92. Some of the results follow.

Test: chemical genetic growth profiling, strain panel (AID 1159580);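 note: tested at 20 µM; growth read once vehicle control cultures reached saturation at 30 °C; 1 = growth at the plate median or of vehicle wells; lower values mean less growth of the strain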
Settings: growth OD
[1] = S. cerevisiae deletion strains, locus YAL013W, strain DEP1, active compounds read low
[2] = S. cerevisiae deletion strains, locus YBR229C, strain ROT2, active compounds read low
[3] = S. cerevisiae deletion strains, locus YDL101C, strain DUN1, active compounds read low
[4] = S. cerevisiae deletion strains, locus YDL134C, strain PPH21, active compounds read low
[5] = S. cerevisiae deletion strains, locus YDR150W, strain NUM1, active compounds read low
[6] = S. cerevisiae deletion strains, locus YEL061C, strain CIN8, active compounds read low
[7] = S. cerevisiae deletion strains, locus YGR078C, strain PAC10, active compounds read low
[8] = S. cerevisiae deletion strains, locus YHR030C, strain SLT2, active compounds read low
[9] = S. cerevisiae deletion strains, locus YHR087W, strain rtc3, active compounds read low
[10] = S. cerevisiae deletion strains, locus YJL187C, strain SWE1, active compounds read low
[11] = S. cerevisiae deletion strains, locus YJR043C, strain POL32, active compounds read low
[12] = S. cerevisiae deletion strains, locus YJR075W, strain HOC1, active compounds read low
[13] = S. cerevisiae deletion strains, locus YLR039C, strain RIC1, active compounds read low
[14] = S. cerevisiae deletion strains, locus YLR058C, strain SHM2 (second series), active compounds read low
[15] = S. cerevisiae deletion strains, locus YLR085C, strain ARP6, active compounds read low
[16] = S. cerevisiae deletion strains, locus YLR262C, strain YPT6, active compounds read low
[17] = S. cerevisiae deletion strains, locus YML094W, strain GIM5, active compounds read low
[18] = S. cerevisiae deletion strains, locus YMR219W, strain ESC1, active compounds read low
[19] = S. cerevisiae deletion strains, locus YMR263W, strain SAP30, active compounds read low
[20] = S. cerevisiae deletion strains, locus YNL128W, strain TEP1, active compounds read low
[21] = S. cerevisiae deletion strains, locus YNL153C, strain GIM3, active compounds read low
[22] = S. cerevisiae deletion strains, locus YNL298W, strain CLA4 (second series), active compounds read low
[23] = S. cerevisiae deletion strains, locus YNL322C, strain KRE1, active compounds read low
[24] = S. cerevisiae deletion strains, locus YNR030W, strain Alg12, active compounds read low
[25] = S. cerevisiae deletion strains, locus YOL006C, strain TOP1, active compounds read low
[26] = S. cerevisiae deletion strains, locus YPL055C, strain LGE1, active compounds read low
[27] = S. cerevisiae deletion strains, locus YPL241C, strain CIN2, active compounds read low
[28] = S. cerevisiae deletion strains, locus YPR135W, strain CTF4, active compounds read low
[29] = S. cerevisiae strains, strain wild type, active compounds read low
[30] = S. cerevisiae deletion strains, locus YKL190W, strain CNB1, active compounds read low
[31] = S. cerevisiae deletion strains, locus YMR307W, strain GAS1, active compounds read low
[32] = S. cerevisiae deletion strains, locus YGR229C, strain SMI1, active compounds read low

Measured: normalized growth

NC(=NS(=O)(=O)c1cc(C(F)(F)F)cc(C(F)(F)F)c1)c1cccs1
inactive: [1] 0.975 | [2] 0.977 | S. cerevisiae deletion strains, locus YCL061C, strain MRC1, active compounds read low 0.996 | [3] 0.994 | [4] 0.984 | [5] 0.969 | [6] 0.934 | [7] 0.963 | [8] 0.975 | [9] 1.01 | [10] 0.987 | [11] 0.957 | [14] 0.967 | [15] 0.928 | [17] 0.927 | [18] 0.982 | [19] 0.978 | [20] 1 | [21] 0.991 | [22] 0.933 | [23] 0.977 | [24] 0.942 | [25] 0.949 | [26] 0.9 | [27] 0.946 | [28] 0.877 | [29] 0.978
active: [12] 0.89 | [13] 0.561 | [16] 0.578

NC(N)=NC(N)=Nc1cc(C(F)(F)F)cc(C(F)(F)F)c1
inactive: [1] 1 | [2] 0.999 | [3] 0.992 | [5] 0.998 | [6] 1.02 | [7] 0.995 | [8] 0.983 | [9] 0.99 | [10] 1 | [11] 1.01 | [12] 0.977 | [30] 1.01 | [13] 1.01 | [14] 1.01 | [15] 1.03 | [16] 1.01 | [17] 0.956 | [18] 1 | [19] 1.01 | [31] 0.963 | [21] 0.993 | [22] 0.988 | [23] 0.987 | [24] 1.01 | [26] 0.999 | [27] 1.12 | [28] 1 | [29] 1.01

CN1CCCC12NCCc1c2[nH]c2ccccc12 (stereo unspecified)
inactive: [1] 0.993 | [2] 1 | [3] 1 | [5] 0.98 | [6] 0.998 | [7] 0.993 | [32] 0.997 | [8] 0.981 | [9] 0.986 | [11] 0.999 | [12] 0.973 | [13] 0.976 | [14] 0.987 | [15] 0.991 | [16] 0.976 | [17] 1.06 | [18] 1.01 | [19] 0.985 | [21] 1 | [22] 0.982 | [23] 1 | [24] 0.965 | [26] 1.01 | [27] 0.969 | [28] 1.03

c1ccc2c3c([nH]c2c1)CNCC3
inactive: S. cerevisiae deletion strains, locus YBR021W, strain FUR4, active compounds read low 1.01 | [2] 0.999 | S. cerevisiae deletion strains, locus YCL029C, strain bik1, active compounds read low 1.02 | S. cerevisiae deletion strains, locus YDL035C, strain GPR1, active compounds read low 0.991 | S. cerevisiae deletion strains, locus YDL074C, strain BRE1, active compounds read low 1.01 | [3] 1.01 | S. cerevisiae deletion strains, locus YDL185W, strain tfp1, active compounds read low 1.01 | S. cerevisiae deletion strains, locus YDL192W, strain arf1, active compounds read low 0.997 | S. cerevisiae deletion strains, locus YDR101C, strain arx1, active compounds read low 1.02 | [5] 1 | S. cerevisiae deletion strains, locus YDR162C, strain NBP2, active compounds read low 0.965 | S. cerevisiae deletion strains, locus YDR318W, strain mcm21, active compounds read low 0.979 | S. cerevisiae deletion strains, locus YDR388W, active compounds read low 0.997 | S. cerevisiae deletion strains, locus YDR502C, strain sam2, active compounds read low 1.01 | [6] 0.997 | S. cerevisiae deletion strains, locus YER110C, active compounds read low 1 | S. cerevisiae deletion strains, locus YER155C, strain BEM2, active compounds read low 1.01 | S. cerevisiae deletion strains, locus YER167W, strain BCK2, active compounds read low 0.999 | S. cerevisiae deletion strains, locus YGL078C, strain dbp3, active compounds read low 0.997 | S. cerevisiae deletion strains, locus YGL086W, strain mad1, active compounds read low 1.02 | S. cerevisiae deletion strains, locus YGL248W, strain PDE1, active compounds read low 0.994 | [7] 1 | S. cerevisiae deletion strains, locus YGR135W, strain pre9, active compounds read low 0.97 | S. cerevisiae deletion strains, locus YGR252W, strain gcn5, active compounds read low 0.906 | [8] 1 | S. cerevisiae deletion strains, locus YHR079C, strain IRE1 (second series), active compounds read low 1.01 | S. cerevisiae deletion strains, locus YHR094C, strain hxt1, active compounds read low 1 | S. cerevisiae deletion strains, locus YHR129C, strain ARP1, active compounds read low 1.01 | S. cerevisiae deletion strains, locus YHR200W, strain rpn10, active compounds read low 1 | S. cerevisiae deletion strains, locus YIL066C, strain RNR3, active compounds read low 1 | S. cerevisiae deletion strains, locus YIL073C, strain SPO22, active compounds read low 1.05 | S. cerevisiae deletion strains, locus YIL125W, strain kgd1, active compounds read low 1.02 | S. cerevisiae deletion strains, locus YIR030C, strain dcg1, active compounds read low 1.01 | S. cerevisiae deletion strains, locus YJL095W, strain BCK1, active compounds read low 0.987 | S. cerevisiae deletion strains, locus YJL134W, strain LCB3, active compounds read low 0.999 | S. cerevisiae deletion strains, locus YJL168C, strain set2, active compounds read low 1 | S. cerevisiae deletion strains, locus YJL187C, strain SWE1 (second series), active compounds read low 0.997 | [11] 1.01 | S. cerevisiae deletion strains, locus YKL009W, strain mrt4, active compounds read low 1.01 | S. cerevisiae deletion strains, locus YKL068W, active compounds read low 1 | S. cerevisiae deletion strains, locus YKL085W, strain MDH1 (second series), active compounds read low 1 | S. cerevisiae deletion strains, locus YKL085W, strain MDH1, active compounds read low 1 | [30] 1 | S. cerevisiae deletion strains, locus YKR001C, strain vps1, active compounds read low 1.02 | [13] 1.01 | S. cerevisiae deletion strains, locus YLR058C, strain SHM2, active compounds read low 0.985 | S. cerevisiae deletion strains, locus YLR102C, strain apc9, active compounds read low 1 | [16] 0.993 | S. cerevisiae deletion strains, locus YLR268W, strain sec22, active compounds read low 1.03 | S. cerevisiae deletion strains, locus YLR330W, strain CHS5, active compounds read low 1.01 | S. cerevisiae deletion strains, locus YLR342W, strain FKS1 (second series), active compounds read low 0.976 | S. cerevisiae deletion strains, locus YLR371W, strain rom2, active compounds read low 1.02 | S. cerevisiae deletion strains, locus YLR418C, strain cdc73, active compounds read low 0.96 | S. cerevisiae deletion strains, locus YML016C, strain PPZ1, active compounds read low 0.997 | S. cerevisiae deletion strains, locus YML032C, strain rad52, active compounds read low 0.966 | S. cerevisiae deletion strains, locus YML124C, strain tub3, active compounds read low 0.996 | S. cerevisiae deletion strains, locus YMR078C, strain ctf18, active compounds read low 1.02 | S. cerevisiae deletion strains, locus YMR223W, strain ubp8, active compounds read low 0.972 | [19] 1 | [31] 1.02 | S. cerevisiae deletion strains, locus YNL067W, strain RPL9B, active compounds read low 1 | [20] 1.01 | [21] 0.997 | S. cerevisiae deletion strains, locus YNL233W, strain BNI4, active compounds read low 1 | S. cerevisiae deletion strains, locus YNL250W, strain rad50, active compounds read low 1.01 | S. cerevisiae deletion strains, locus YNL271C, strain bni1, active compounds read low 1.01 | S. cerevisiae deletion strains, locus YNL298W, strain CLA4, active compounds read low 0.99 | S. cerevisiae deletion strains, locus YNL307C, strain MCK1, active compounds read low 1.01 | S. cerevisiae deletion strains, locus YNR052C, strain pop2, active compounds read low 0.971 | [25] 1.06 | S. cerevisiae deletion strains, locus YOL012C, strain htz1 0.744 | S. cerevisiae deletion strains, locus YOL147C, strain pex11, active compounds read low 1 | S. cerevisiae deletion strains, locus YOR061W, strain CKA2, active compounds read low 0.998 | S. cerevisiae deletion strains, locus YOR069W, strain VPS5, active compounds read low 1 | S. cerevisiae deletion strains, locus YOR136W, strain idh2, active compounds read low 1.02 | S. cerevisiae deletion strains, locus YOR144C, strain elg1, active compounds read low 1.01 | S. cerevisiae deletion strains, locus YOR184W, strain ser1, active compounds read low 1 | S. cerevisiae deletion strains, locus YOR316C, strain cot1, active compounds read low 1.01 | [26] 0.983 | [27] 0.988 | S. cerevisiae deletion strains, locus YPR119W, strain clb2, active compounds read low 1.01 | S. cerevisiae deletion strains, locus YPR141C, strain kar3, active compounds read low 1.01 | S. cerevisiae deletion strains, locus YPR163C, strain tif3, active compounds read low 1.01 | S. cerevisiae deletion strains, locus YPR167C, strain met16, active compounds read low 0.992 | S. cerevisiae deletion strains, strain wtn01, active compounds read low 1.03 | [29] 0.989

c1ccc2c(c1)CCc1c-2[nH]c2ccccc12
active: [1] 0.641 | [2] 0.682 | [3] 0.62 | [4] 0.461 | [5] 0.704 | [6] 0.415 | [7] 0.732 | [32] 0.735 | [8] 0.137 | [9] 0.748 | [11] 0.751 | [12] 0.562 | [13] 0.162 | [14] 0.827 | [15] 0.109 | [16] 0.142 | [17] 0.467 | [18] 0.783 | [19] 0.634 | [21] 0.7 | [22] 0.23 | [23] 0.91 | [24] 0.418 | [25] 0.115 | [26] 0.322 | [27] 0.416 | [28] 0.294
